Broadly, the AC50 is the midpoint of the concentration-response curve, whichever way the signal moves.

SMILES strings stand for the structures. Activity calls are given as the source filed them. The calls were made as follows: active = hit-call score of the fitted dose curve at least 0.9, where 1 is the maximum; inactive = score below 0.9.

Read-out in the first assay: Insulin Like Growth Factor 1 (IGF1), IGF1 (gene 3479)
In words: LTEA_HepaRG_IGF1: Life Technologies and Expression Analysis (LTEA) Assay for Insulin Like Growth Factor 1 (IGF1) using HepaRG (AID 2283506). The conditions noted are these: mRNA level, 48 h; actives raise or lower the signal. The essentials: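 HepaRG, plated 48 h, then switched to serum-free induction media; test chemical 8-pt half-log from 100 uM (0.5% DMSO), duplicate, 48 h. Lysis in RLT, TaqMan qRT-PCR, norm. ACTB/GAPDH/POLR2A. Bidirectional fit vs DMSO.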
For `CC(C)(C)c1cc(C(C)(C)C)c(O)c(C(C)(C)C)c1`, the call was inactive.
Take `Cc1cc(C)c(O)c(C)c1`: the outcome was inactive.
Consider `CCCCC(CC)COC(=O)CCCCC(=O)OCc1ccccc1` (stereo not drawn), for which the call was inactive.
For `c1ccc2c(c1)ccc1ccccc12`, the molecule was classed as inactive.
On to `CCCCCCCCOC(=O)CCCCCCCCC(=O)OCCCCCCCC`, for which the outcome was inactive.
For `CC(C)(C)c1ccc(O)c(C(C)(C)C)c1`, the molecule was classed as inactive.
For the molecule `O=C(OCCOCCOC(=O)c1ccccc1)c1ccccc1`, the result was inactive.
Turning to `CCCOc1sc(C(=O)N2CCC(c3cc(CN)ccc3F)CC2)c(C)c1Br`, the call was inactive.
On to `CCc1nn(C2CCCCC2)c2cc(C3(C#N)CCC(C(=O)O)CC3)ccc12` (stereo not drawn), for which the AC50 was 57.3 µM (active).
Take `COCC(C)OCC(C)O` (stereo not drawn): the result was inactive.
On to `CC(C)(C)CC(C)(C)c1ccc(O)c(-n2nc3ccccc3n2)c1`, for which the half-maximal activity concentration (AC50) was 50 µM (active).
As for `CC(O)CO` (stereo not drawn), the outcome was inactive.
The same measure, in the same setting: the result for `COc1ccc([N+](=O)[O-])cc1N` reads “inactive”; that for `CCCCCCCCCCCCN1CCCC1=O`, “inactive”; that for `OCCC(F)(F)C(F)(F)C(F)(F)C(F)(F)C(F)(F)C(F)(F)F`, “inactive”.
Regarding `CCCCCCCCCCCCc1ccccc1S(=O)(=O)O`, the concentration at half-maximal activity (AC50) was 38.9 µM (active).
Consider `OCCC(F)(F)C(F)(F)C(F)(F)C(F)(F)C(F)(F)C(F)(F)C(F)(F)C(F)(F)F`, for which the result was inactive.
Take `CCCCOCCO`: the call was inactive.
Turning to `CCCCCCCCCCCCCCCS(=O)(=O)Oc1ccccc1`, the half-maximal activity concentration (AC50) was 27.5 µM (active).
`CC(C)(C)c1cccc(C(C)(C)C)c1O`: the outcome was inactive.
With `CCC(=C(c1ccc(O)cc1)c1ccc(OCCN(C)C)cc1)c1ccccc1`, the AC50 was 93.4 µM (active).
For the molecule `CC(C)CCCCCCOC(=O)CCCCC(=O)OCCCCCCC(C)C`, the outcome was inactive.
For `CN1CCN(c2ccccc2/C=C2\SCCN(c3ccc(Cl)c(Cl)c3)C2=O)CC1`, the concentration at half-maximal activity (AC50) is 12 µM (active).
Regarding `O=C(O)Cc1cc(I)c(Oc2cc(I)c(O)c(I)c2)c(I)c1`, the call was inactive.
With `CC(=O)CC(C)(C)O`, the result was inactive.
Take `CCN(CC)CCNc1ccc(CNC=O)c2sc3ccc(OC)cc3c(=O)c12`: the half-maximal activity concentration (AC50) is 85.6 µM (active).
Consider `OC1CCC(C2CCCCC2)CC1` (stereo not drawn), for which the molecule was called inactive.
On to `O=c1c(-c2ccc(O)cc2)coc2cc(O)ccc12`, for which the result was inactive.
As for `CN(C)C=O`, the molecule was classed as inactive.
With `NC(=O)N(O)[C@@H]1C=C[C@H](Oc2cccc(Oc3ccc(F)cc3)c2)C1`, the AC50 was 37.9 µM (active).
In the case of `CC[C@H](C)[C@@H](C(=O)O)n1sc2ccccc2c1=O`, the molecule was called inactive.

Read-out in the next assay: Intercellular Adhesion Molecule 1 (ICAM1), ICAM1 (gene 3383)
The assay can be described thus: LTEA_HepaRG_ICAM1: Life Technologies and Expression Analysis (LTEA) Assay for Intercellular Adhesion Molecule 1 (ICAM1) using HepaRG (AID 2283507). The conditions noted are these: mRNA level, 48 h; actives raise or lower the signal. The essentials: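 ICAM1 transcript levels measured by qRT-PCR, normalized to three housekeeping genes (ACTB, GAPDH, POLR2A), after 48 h chemical exposure of HepaRG cells. Duplicate eight-point half-log series from 100 uM in 0.5% DMSO; gain or loss fitted against vehicle.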
For the molecule `CC(C)(C)c1cc(C(C)(C)C)c(O)c(C(C)(C)C)c1`, the result was inactive.
Turning to `CCCCCCCCOC(=O)CCCCCCCCC(=O)OCCCCCCCC`, the molecule was called inactive.
For `O=C(OCCOCCOC(=O)c1ccccc1)c1ccccc1`, the result was inactive.
`CCc1nn(C2CCCCC2)c2cc(C3(C#N)CCC(C(=O)O)CC3)ccc12` (stereo not drawn): the AC50 was 28.7 µM (active).
As for `CCCCOCCO`, the result was inactive.
For `CCC(=C(c1ccc(O)cc1)c1ccc(OCCN(C)C)cc1)c1ccccc1`, the AC50 is 67.9 µM (active).
On to `NC(=O)N(O)[C@@H]1C=C[C@H](Oc2cccc(Oc3ccc(F)cc3)c2)C1`, for which the AC50 was 37.3 µM (active).

Read-out in another assay: Insulin-like growth factor-binding protein 1 (IGFBP1), IGFBP1 (gene 3484)
In words: LTEA_HepaRG_IGFBP1: Life Technologies and Expression Analysis (LTEA) Assay for Insulin-like growth factor-binding protein 1 (IGFBP1) using HepaRG (AID 2283508). The conditions noted are these: mRNA level, 48 h; actives raise or lower the signal. The essentials: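 Read-out is qRT-PCR transcript level normalized to three housekeeping genes, fitted in both directions against 0.5% DMSO. Differentiated HepaRG cells received eight half-log concentrations (top 100 uM) in duplicate for 48 h in serum-free induction medium.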
Take `CC(C)(C)c1cc(C(C)(C)C)c(O)c(C(C)(C)C)c1`: the molecule was called inactive.
Turning to `Cc1cc(C)c(O)c(C)c1`, the molecule was classed as inactive.
For `CCCCC(CC)COC(=O)CCCCC(=O)OCc1ccccc1` (stereo not drawn), the molecule was called inactive.
Regarding `c1ccc2c(c1)ccc1ccccc12`, the result was inactive.
As for `CC(C)(C)c1ccc(O)c(C(C)(C)C)c1`, the result was inactive.
The same measure, in the same setting: the result for `O=C(OCCOCCOC(=O)c1ccccc1)c1ccccc1` reads “inactive”; that for `CCCOc1sc(C(=O)N2CCC(c3cc(CN)ccc3F)CC2)c(C)c1Br`, “inactive”.
Take `CCc1nn(C2CCCCC2)c2cc(C3(C#N)CCC(C(=O)O)CC3)ccc12` (stereo not drawn): the AC50 was 75.7 µM (active).
For `COCC(C)OCC(C)O` (stereo not drawn), the result was inactive.
Take `CC(C)(C)CC(C)(C)c1ccc(O)c(-n2nc3ccccc3n2)c1`: the molecule was classed as inactive.
Same read-out and setting: under `CC(O)CO` (stereo not drawn) stands “inactive”; under `COc1ccc([N+](=O)[O-])cc1N`, “inactive”; under `CCCCCCCCCCCCN1CCCC1=O`, “inactive”.
As for `OCCC(F)(F)C(F)(F)C(F)(F)C(F)(F)C(F)(F)C(F)(F)F`, the result was inactive.
As to `CCCCCCCCCCCCc1ccccc1S(=O)(=O)O`, the AC50 was 76.8 µM (active).
In the case of `OCCC(F)(F)C(F)(F)C(F)(F)C(F)(F)C(F)(F)C(F)(F)C(F)(F)C(F)(F)F`, the molecule was called inactive.
Regarding `CCCCOCCO`, the molecule was classed as inactive.
For `CCCCCCCCCCCCCCCS(=O)(=O)Oc1ccccc1`, the outcome was inactive.
Take `CC(C)(C)c1cccc(C(C)(C)C)c1O`: the outcome was inactive.
As for `CCC(=C(c1ccc(O)cc1)c1ccc(OCCN(C)C)cc1)c1ccccc1`, the AC50 is 76.5 µM (active).
Turning to `CC(C)CCCCCCOC(=O)CCCCC(=O)OCCCCCCC(C)C`, the outcome was inactive.
Regarding `CN1CCN(c2ccccc2/C=C2\SCCN(c3ccc(Cl)c(Cl)c3)C2=O)CC1`, the AC50 was 60.9 µM (active).
As for `O=C(O)Cc1cc(I)c(Oc2cc(I)c(O)c(I)c2)c(I)c1`, the half-maximal activity concentration (AC50) is 55.7 µM (active).
Consider `CC(=O)CC(C)(C)O`, for which the result was inactive.
With `CCN(CC)CCNc1ccc(CNC=O)c2sc3ccc(OC)cc3c(=O)c12`, the half-maximal activity concentration (AC50) was 94.1 µM (active).
With `OC1CCC(C2CCCCC2)CC1` (stereo not drawn), the molecule was classed as inactive.
The same measure, in the same setting: the result for `O=c1c(-c2ccc(O)cc2)coc2cc(O)ccc12` reads “inactive”; that for `CN(C)C=O`, “inactive”.
As to `NC(=O)N(O)[C@@H]1C=C[C@H](Oc2cccc(Oc3ccc(F)cc3)c2)C1`, the AC50 was 71.8 µM (active).
As to `CC[C@H](C)[C@@H](C(=O)O)n1sc2ccccc2c1=O`, the molecule was classed as inactive.

The values are drawn from PubChem BioAssay (EPA / NIEHS).
